ClpP mod – qHTS Assay for Activators of ClpP; hit rate 1.9% among 340,000; purified B. subtilis ClpP, FRET peptide cleavage, 20 min; Potency, µM (top dose mostly 57.5 µM), inactives show at the highest dose activity change, negative = active; active = well fitted falling curve with a large enough effect; inconclusive = small, poorly fitted or top-dose-only effect; inactive = no such curve, though single readings can be large or run the other way; also: potency is read from the fitted curve at half-maximal effect; the source files actives as falling curves though it sought activators and does not explain the sign; nearly all actives have a fitted effect of over 65% in size
Target sequence (P80244 whole entry, looked up): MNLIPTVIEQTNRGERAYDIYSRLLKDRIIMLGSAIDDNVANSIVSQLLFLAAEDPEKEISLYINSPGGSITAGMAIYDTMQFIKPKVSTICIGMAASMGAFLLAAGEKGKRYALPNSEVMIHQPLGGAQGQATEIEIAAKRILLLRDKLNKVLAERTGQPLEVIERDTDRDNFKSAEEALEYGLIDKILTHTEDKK
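FRET quenching reversal measured ClpP activation: 10 microg/mL B. subtilis ClpP at pH 8 with the FRET-FV decapeptide, read at 430 nm after 320 nm excitation. The 20-min minus 0-min signal was scaled between DMSO/no-enzyme wells and ADEP (5.8 microM final).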
DT40 TDP1 no CPT – qHTS for Inhibitors of human tyrosyl-DNA phosphodiesterase 1 (TDP1): qHTS in cells in absence of CPT; AID 686978, 2013; hit rate 15% among 420,000; DT40 Tdp1-/- hTDP1 cells, no CPT, ATP luminescence, 48 h; Potency, µM (top dose mostly 46.2 µM), for inactives: top-dose activity change, negative = growth inhibition, actives largely listed as inhibitors; also: potency is read from the fitted curve at half-maximal effect; % is scaled to controls: 0 for no effect and ±100 for the full control effect; nearly all actives have a fitted effect of over 55% in size
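Growth kinetics read by CellTiter-Glo luminescence after ≥48 hr at 37 °C. Cells: DT40 Tdp1-/- stably carrying human TDP1, 400 per well, compound exposure in the absence of CPT (DMSO vehicle).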
DT40 TDP1 CPT – growth inhibition of DT40 Tdp1-/-;hTDP1 cells with camptothecin (screen for TDP1 inhibitors). Potency, µM (top dose mostly 46.2 µM), for the others: at the highest dose activity change, negative = growth inhibition, most hits filed as inhibitors. chicken DT40 Tdp1-/-;hTDP1 cells + 20 nM CPT, ATP luminescence, 48 h. AID 686979. hit rate 12% among 420,000; also: potency is read from the fitted curve at half-maximal effect; % is scaled to controls: 0 for no effect and ±100 for the full control effect; nearly all actives have a fitted effect of over 55% in size
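Chicken DT40 Tdp1-/- cells stably complemented with human TDP1 were seeded at 400 cells/well in medium containing 20 nM camptothecin, exposed to pin-transferred compounds, and grown at 37 °C for at least 48 hr. Viability was read as ATP luminescence.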
IL1B secr inh – inflammasome signaling inhibition, IL-1 beta readout. THP-1 LPS/ATP IL-1B secretion, AlphaLISA, 16 h; active compounds read low. activity change, % at 57.5 µM. hit rate 4.7% among 360,000. AID 743279; in the data active = activity change below about -50%; inconclusive = mostly about -30% to -49%; also: % is scaled to controls: 0 for no effect and ±100 for the full control effect
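Secreted IL-1B measured by AlphaLISA bead assay after 16 h compound exposure of THP-1 cells; compounds (final up to 57.5 uM) added 1 h before LPS (250 ng/mL) and ATP (1.25 mM) stimulation; lower signal means less secretion.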
DRD3 antagonist – D3 dopamine receptor (human) antagonism | P35462 | D3R cells, DiscoveRx beta-arrestin luminescence, antagonist mode; active compounds read low | max response, negative = inhibition, % | hit rate 2.5% among 360,000 | AID 652054; in the data active = max response below about -50%; inconclusive = no clear call, values can overlap the other calls; also: % is scaled to controls: 0 for no effect and ±100 for the full control effect
Target sequence (P35462 whole entry, looked up): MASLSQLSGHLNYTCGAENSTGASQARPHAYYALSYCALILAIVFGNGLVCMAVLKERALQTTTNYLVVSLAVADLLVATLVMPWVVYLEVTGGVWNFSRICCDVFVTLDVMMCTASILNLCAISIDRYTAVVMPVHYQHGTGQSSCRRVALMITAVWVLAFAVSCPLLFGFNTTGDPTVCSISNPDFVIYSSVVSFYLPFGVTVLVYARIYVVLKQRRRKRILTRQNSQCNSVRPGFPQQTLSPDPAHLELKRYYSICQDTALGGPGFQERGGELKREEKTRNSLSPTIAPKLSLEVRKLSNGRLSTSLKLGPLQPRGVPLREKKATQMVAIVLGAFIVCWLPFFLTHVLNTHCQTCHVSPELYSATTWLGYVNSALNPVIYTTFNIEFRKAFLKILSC
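Cells expressing the human receptor were seeded at 1500 cells/well, incubated overnight at 37 degrees C in 5% CO2, then exposed to library compounds with dopamine controls for 90 minutes at 37 degrees C before luminescent detection.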
DRD3 agonist – agonists of human D3 dopamine receptor | P35462 | D3R DiscoveRx beta-arrestin cells, luminescence, 90 min | max activation, % | hit rate 0.58% among 410,000; in the data active = max activation above about 30%; also: 0% is about no effect
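Agonist-mode cell screen: cells plated at 1500/well and incubated overnight at 37 °C, then exposed to library compounds for 90 min at 37 °C. Detection reagent was added for 30–60 min at room temperature, and luminescence was read.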
Numbers without * were called inactive; i = inactive; ? = inconclusive; nt = no result shown. Shown are actives, neighbours in structure and some others; about 21% of the full set was active somewhere. Unless noted, calls follow the shape of the dose curve; as a rule, active = well fitted inhibition curve with a large enough effect; inconclusive = small, poorly fitted or top-dose-only effect; inactive = flat fitted curve, though single readings scatter.

SMILES	ClpP mod	DT40 TDP1 no CPT	DT40 TDP1 CPT	IL1B secr inh	DRD3 antagonist	DRD3 agonist
CCc1cccc(-n2nnc(-c3nc(-c4cccs4)no3)c2N)c1	-6.7%	?	?	nt	nt	0.5
CCN(CC(=O)Nc1ccccc1C(F)(F)F)C(=O)CCOc1ccc(C)cc1	-1.2%	?	-3.5%	10.0	-9.9	-7.1
O=C(Nc1ccccc1Cl)c1cc(C2CCCN(C(=O)CCc3ccccc3)C2)on1 (stereo unspecified)	-16.6%	?	-29.9%	-15.8	4.9	4.7
Cc1ccc(SC(=O)c2c(C)noc2-c2cc(C)on2)cc1	nt	9.2µM*	18.4µM*	-64.5*	-92.2*	-8.0
C[C@@H]1CN[C@H](CCO)/C1=C\c1ccccc1	-2.0%	-28.3%	-3.6%	9.8	-19.6	-8.2
CCOCCCNC(=O)c1ccc2c(=O)n(CCc3ccccc3)c(=O)[nH]c2c1	-0.4%	-19.2%	-3.1%	nt	nt	5.9
COc1ccc(C(=O)Nc2ccccc2C(=O)N/N=C/c2cccc3ccccc23)cc1	?	16.4µM*	20.6µM*	37.2	-21.5	-1.2
O=C(O)c1ccccc1Sc1c([N+](=O)[O-])cc(C(F)(F)F)cc1[N+](=O)[O-]	nt	?	?	-66.7*	8.3	5.5
CCN(C(=O)CSc1nc2n[nH]c(C)c2c(=N)n1-c1cccc(OC)c1)c1cccc(C)c1	-8.8%	?	23.1µM*	nt	nt	2.8
O=C(CCc1ccccc1)Nc1nnc(-c2ccccn2)o1	22.4µM*	-7.9%	-6.7%	2.4	5.5	4.2
C[C@@H]1[C@H](c2ccccc2)OCCS(=O)(=O)N1Cc1ccccc1F	-1.5%	12.6µM*	?	nt	nt	nt
CCOC(=O)Cc1cc(=O)n2[nH]c(-c3ccccc3)cc2n1	28.2µM*	-9.9%	-11.1%	26.2	-22.9	-10.9
Cc1ccc(Nc2nnc(SCC3CCCCO3)s2)cc1 (stereo unspecified)	0.5%	?	-1.7%	-7.0	11.5	3.2
CC(=Nc1ccccc1)C1=C(O)C(CC(C)C)NC1=O (stereo unspecified)	-1.1%	-3.1%	-12.3%	-23.1	-1.3	1.5
C=CCn1c(CSc2nnc(-c3ccccc3)n2C)n[nH]c1=S	nt	0.1%	16.3%	5.4	0.2	24.9
Cn1nnnc1SCc1nc2scc(-c3ccc(Cl)cc3)c2c(=O)[nH]1	-2.4%	-18.8%	-26.4%	?	1.8	6.7
COc1ccc(Cc2c(-c3ccccc3)nc3cc(C)c(Br)c(C)n23)c(C)c1	-0.9%	?	?	0.0	-0.3	-5.1
COc1ccc(C(=O)CSc2nnc(CCc3ccccc3)n2-c2ccccc2)cc1	2.0%	14.6µM*	16.4µM*	-17.1	?	7.2
COc1ccc(C(=O)N(Cc2ccccc2)c2cccc(C)c2)c(OC)c1OC	2.3%	?	?	-9.9	5.9	2.6
COc1ccc(C(=O)NC2CC2)cc1OC1CCN(Cc2cc(C)cc(C)c2)CC1	-0.7%	?	?	i	17.0	-0.8
COc1ccccc1NC(=O)CCN1CCCCC1	0.9%	3.6%	3.2%	nt	nt	-12.9
CC(=O)Nc1nonc1-c1nc2ccccc2n1Cc1ccccc1Br	25.1µM*	14.6µM*	16.4µM*	nt	nt	-4.2
CCc1nnc2c(Nc3ccc(Br)c(C)c3)nc3ccccc3n12	-1.3%	-6.3%	-15.3%	nt	nt	7.8
Cc1cc(NC(=O)CS(=O)(=O)c2cn(Cc3cccc(C(F)(F)F)c3)c3ccccc23)no1	1.4%	20.6µM*	?	12.8	0.0	-7.7
O=C(O)CCC(=O)N1N=C(c2cccs2)CC1c1cn(-c2ccccc2)nc1-c1ccccc1 (stereo unspecified)	14.1µM*	?	?	23.8	-2.9	-0.1
SMILES	ClpP mod	DT40 TDP1 no CPT	DT40 TDP1 CPT	IL1B secr inh	DRD3 antagonist	DRD3 agonist
COc1ccc2c(c1)c(CC(=O)Nc1ccc(C(C)=O)cc1)c(C)n2C(=O)c1ccc(Cl)cc1	-2.7%	16.4µM*	20.6µM*	-5.3	-29.6	-9.9
CCCCNC(=O)C1c2ccccc2OCC(=O)N1Cc1ccccc1 (stereo unspecified)	2.1%	?	?	35.6	0.0	-5.3
O=C(Nc1cccc2c1CCCC2)c1cc([N+](=O)[O-])cc([N+](=O)[O-])c1	28.2µM*	-25.9%	?	12.8	-5.3	-13.6
COCCCn1cnc2c(c1=O)c1nc3ccccc3nc1n2-c1ccccc1	?	-27.6%	?	2.5	?	2.2
COc1ccc(S(=O)(=O)NNC(=O)Nc2ccc(F)cc2F)c(OC)c1	-0.8%	-17.9%	-17.6%	i	-20.4	-4.0
C(=C\c1ccnc2ccccc12)/c1ccc(N2CCNCC2)cc1	-0.2%	14.1µM*	?	nt	nt	nt
COc1ccc2[nH]c3c(c2c1)CCN1C(=O)C(CC(=O)NCCc2ccccn2)C[C@H](C(=O)N2CCOCC2)[C@@]31CCC1CCCC1 (stereo partly specified)	-0.6%	?	?	-21.5	-27.8	-1.0
COCCNC(=O)C(=O)N/N=C/c1ccc(C(=O)OC)cc1	nt	-0.1%	-3.9%	-1.6	1.3	4.2
CCOC(=O)CCCCC(=O)c1[nH]c(=O)[nH]c1CSc1nc2ccccc2[nH]1	-1.4%	-7.3%	2.2%	-90.9*	-16.0	-8.9
Cc1cccc(N2CCN(Cc3ccoc3)CC2)c1C	0.3%	?	?	-7.2	-87.5*	-31.6
COc1ccc(-c2cnnn2-c2ccc(NC(=O)c3ccc(S(=O)(=O)N4CCCCC4)cc3)cc2)cc1OC	-17.1%	11.6µM*	20.6µM*	-21.8	27.1	26.4
CCOc1ccc(-c2nc(-c3ccccc3)c(-c3ccccc3)[nH]2)cc1OCC	4.8%	18.4µM*	20.6µM*	nt	nt	4.1
COc1cccc(Nc2nc(C(N)C(C)C)cs2)n1 (stereo unspecified)	-5.9%	23.1µM*	16.4µM*	nt	10.9	0.5
Nc1nc(NCCCN2CCOCC2)nc(Nc2cccc(Cl)c2)c1[N+](=O)[O-]	nt	?	?	-91.6*	-21.1	-6.1
CCOC(=O)c1ccc(NC(=S)NCCCn2ccnc2)cc1	nt	-0.5%	0.4%	-3.4	0.0	7.3
Cc1ccc2nc(NC(=O)CC3Oc4ccccc4NC3=O)sc2c1 (stereo unspecified)	-0.5%	15.1%	2.1%	0.0	-0.6	-0.2
CC1CCN(C(=O)C(C)Sc2nc(-c3ccccc3)cc(C(F)(F)F)n2)CC1 (stereo unspecified)	-10.2%	29.1µM*	25.9µM*	-29.1	-11.9	-14.3

Screening data as filed in PubChem BioAssay.
